Assay results taken from the supplement of paper PMC10646978.
± gives the standard deviation.

How the values were obtained:
Settings in all cases: modulator concentration 10 µM
[1] = test system: RAW-Dual (murine macrophage reporter line); test: NF-kB reporter (SEAP) activity fold change vs agonist alone; higher = enhanced NF-kB activity
Procedure, shortened: (§1)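 Compound reached 10 μM final in each well by pin transfer, onto RAW-Dual murine macrophage reporter cells seeded at 50 000 per well in 384-well plates. After 1 hour at 37 °C, the cells were stimulated overnight with a PRR agonist. SEAP in the supernatant was read with QUANTI-Blue at 620 nm absorbance for NF-κB, and Lucia luciferase was read with QUANTI-Luc luminescence for IRF. Each signal was turned into fold change against the mean agonist-only control on the same plate, and two replicate plates were averaged with propagated errors.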

[2] = test system: RAW-Dual (murine macrophage reporter line); test: IRF reporter (Lucia luciferase) activity fold change vs agonist alone; higher = enhanced IRF activity
Procedure, shortened: as §1

[3] = test system: RAW-Dual (murine macrophage reporter line); test: viability score (confluency relative to resting cells, overnight) (fraction); higher = more viable, active = viable (0.7 or more)
Procedure, shortened: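 RAW-Dual macrophages in 384-well plates were treated overnight with compound at 10 μM final. IncuCyte imaging recorded confluency, and IncuCyte software built two confluency masks across every imaged well. The viability score expresses confluency relative to resting cells and was judged against a cutoff, which a compound met only if both masks exceeded 70% of resting cells.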

[4] = agonist: CpG ODN 1826 0.5 ug/mL

| SMILES | NF-kB reporter [1, 4] | NF-kB reporter ([1]; agonist: LPS 0.1 ug/mL) | NF-kB reporter ([1]; agonist: MPLA […]) | IRF reporter ([2]; agonist: 3'3'-cGAMP 10 ug/mL) | IRF reporter ([2]; agonist: LPS 0.1 ug/mL) | IRF reporter ([2]; agonist: MPLA […]) | viability score [3] |
| --- | --- | --- | --- | --- | --- | --- | --- |
| Cc1ccc(CN2C3=NCCCN3c3ccccc32)cc1.Cl | 0.294 ± 0.047 | 1.25 ± 0.13 | 1.32 ± 0.17 | 0.881 ± 0.026 | 1.27 ± 0.17 | 1.34 ± 0.2 | 0.999 (active) |
| COC(=O)C1=C(C)NC(=O)CC1c1cc([N+](=O)[O-])ccc1Cl (stereo not drawn) | 0.933 ± 0.055 | 0.986 ± 0.11 | 0.955 ± 0.058 | 0.966 ± 0.032 | 1.16 ± 0.099 | 0.994 ± 0.24 | 0.988 (active) |
| COC(=O)C1C(=O)C(=CNc2ccccc2C)C(=O)CC1(C)C (stereo not drawn) | 1.07 ± 0.092 | 1.02 ± 0.075 | 1.03 ± 0.1 | 0.993 ± 0.049 | 1.12 ± 0.34 | 1.08 ± 0.2 | 1.03 (active) |
| COc1ccc(NC(=O)c2ccc(C(=N)N(C)C)cc2)c(C(=O)Nc2ccc(Cl)cn2)c1 | 0.892 ± 0.33 | 1.18 ± 0.061 | 1.1 ± 0.11 | 0.837 ± 0.043 | 1.05 ± 0.13 | 1.22 ± 0.26 | 0.994 (active) |
| FC(F)(F)c1ccc(CNc2ccc(Cc3c[nH]c4ncc(Cl)cc34)cn2)cn1 | 0.154 ± 0.011 | 0.281 ± 0.028 | 0.378 ± 0.02 | 0.0391 ± 0.0019 | 0.335 ± 0.13 | 0.202 ± 0.083 | 0.978 (active) |
| CC1SC(c2ccccc2)NC1=O (stereo not drawn) | 1.04 ± 0.08 | 1.06 ± 0.065 | 0.952 ± 0.055 | 0.791 ± 0.026 | 1.42 ± 0.098 | 1.2 ± 0.12 | 0.999 (active) |
| COc1c(C)c2c(c(O)c1CC=C(C)CCC(=O)O)C(=O)OC2 | 0.695 ± 0.23 | 0.118 ± 0.008 | 0.367 ± 0.023 | 0.287 ± 0.0097 | 1.16 ± 0.15 | 1.55 ± 0.16 | 0.547 (inactive) |
| CC1(C)OC(=O)NC1=O [Prestw-829] | 1 ± 0.076 | 1.07 ± 0.065 | 0.958 ± 0.024 | 0.93 ± 0.051 | 0.958 ± 0.13 | 1.01 ± 0.12 | 0.998 (active) |
| COc1ccc2oc(=O)c(-c3csc(NC(=O)C=CC(=O)O)n3)cc2c1 | 1.09 ± 0.099 | 0.895 ± 0.086 | 0.985 ± 0.027 | 0.353 ± 0.017 | 0.938 ± 0.11 | 0.844 ± 0.13 | 0.959 (active) |
| CCOc1ccccc1OCCCCOc1cccc(Br)c1 | 0.728 ± 0.06 | 1.05 ± 0.075 | 0.968 ± 0.067 | 1.19 ± 0.031 | 1.49 ± 0.24 | 1.2 ± 0.2 | 1 (active) |
| Cl.NCCCC[C@H](N)C(=O)O | 1.03 ± 0.31 | 0.949 ± 0.063 | 1.01 ± 0.064 | 0.867 ± 0.052 | 1.2 ± 0.14 | 1.12 ± 0.18 | 1.01 (active) |
| O=[N+]([O-])c1ccc(OCC(O)CN2CCN(c3ccccc3)CC2)cc1 (stereo not drawn) | 0.91 ± 0.072 | 1.02 ± 0.059 | 0.964 ± 0.086 | 0.982 ± 0.024 | 1.42 ± 0.19 | 1.15 ± 0.15 | 1.01 (active) |
| CCOC(=O)C(Oc1ccc2c(c1)oc(=O)c1cc(OC)ccc12)c1ccccc1 (stereo not drawn) | 1.04 ± 0.062 | 0.998 ± 0.13 | 0.929 ± 0.025 | 0.977 ± 0.04 | 1.02 ± 0.089 | 1.11 ± 0.21 | 1 (active) |
| COc1ccc(OC)c(NC(=O)COc2cccc3c2OC(C)(C)C3)c1 | 0.489 ± 0.039 | 1.2 ± 0.095 | 1.22 ± 0.053 | 0.777 ± 0.054 | 0.912 ± 0.059 | 1.02 ± 0.077 | 0.976 (active) |
| COc1ccc(CN2CCN(C(c3ccc(F)cc3)c3ccc(F)cc3)CC2)c(OC)c1OC.Cl.Cl | 0.742 ± 0.032 | 0.927 ± 0.084 | 0.916 ± 0.049 | 0.604 ± 0.038 | 1.02 ± 0.24 | 1.17 ± 0.47 | 0.985 (active) |
| CCn1cc(C(=O)O)c(=O)c2cc(F)c(N3CCN(C)CC3)cc21.CS(=O)(=O)O | 1.12 ± 0.15 | 1.3 ± 0.22 | 0.938 ± 0.096 | 0.858 ± 0.037 | 1.45 ± 0.12 | 1.17 ± 0.11 | 0.986 (active) |
| O=c1ccc2ccc(OCCCCN3CCN(c4cccc5sccc45)CC3)cc2[nH]1 | 0.31 ± 0.016 | 0.917 ± 0.073 | 1.16 ± 0.14 | 1.05 ± 0.096 | 1.35 ± 0.25 | 1.15 ± 0.34 | 0.27 (inactive) |
| O=C(O)C(=O)O.c1ccc(SCCc2ccncc2)cc1 | 1.06 ± 0.12 | 1.04 ± 0.076 | 1 ± 0.056 | 1.05 ± 0.24 | 1.07 ± 0.09 | 1.19 ± 0.17 | 1 (active) |
| CCNC1(C(N)=O)CCN(c2ncnc3c2nc(-c2ccccc2Cl)n3-c2ccc(Cl)cc2)CC1.Cl | 1.24 ± 0.11 | 0.479 ± 0.038 | 0.674 ± 0.036 | 0.19 ± 0.0086 | 0.464 ± 0.13 | 0.484 ± 0.12 | 0.688 (inactive) |
| CCOC(=O)CNS(=O)(=O)c1ccc([N+](=O)[O-])cc1 | 1.09 ± 0.093 | 1.05 ± 0.11 | 1.04 ± 0.061 | 0.997 ± 0.13 | 1.05 ± 0.044 | 1.09 ± 0.087 | 0.998 (active) |
| CN(C)c1cncc(OC2CCN(S(C)(=O)=O)C2)n1 (stereo not drawn) | 1.02 ± 0.12 | 1.12 ± 0.1 | 0.911 ± 0.04 | 0.836 ± 0.045 | 0.951 ± 0.064 | 0.923 ± 0.07 | 1.01 (active) |
| COC(=O)C1=COC(OC2OC(CO)C(O)C(O)C2O)C2C1CC(O)C2C (stereo not drawn) | 1.04 ± 0.081 | 0.974 ± 0.099 | 0.994 ± 0.033 | 0.976 ± 0.063 | 0.946 ± 0.13 | 0.951 ± 0.24 | 0.998 (active) |
| C=C(C)CSC1=C(C#N)C(c2ccccc2)CC(=O)N1 (stereo not drawn) | 1.13 ± 0.091 | 0.954 ± 0.071 | 0.951 ± 0.092 | 0.772 ± 0.025 | 1.03 ± 0.15 | 0.999 ± 0.17 | 1.01 (active) |
| Cl.Nc1c(Br)cc(Br)cc1CNC1CCC(O)CC1 (stereo not drawn) | 0.911 ± 0.074 | 0.95 ± 0.1 | 1.04 ± 0.03 | 0.908 ± 0.065 | 0.94 ± 0.096 | 0.999 ± 0.079 | 0.998 (active) |
